Measured values: PubChem BioAssay AID493033 (ICCB-Longwood Screening Facility, Harvard Medical School, 2011)
The campaign covered roughly 100,000 compounds. About 930 (0.93%) were called active. Only a selection was taken, and actives are over-represented in it overall. Unmarked numbers belong to inactive results. No stated cut-off is given here; in the data, active means inhibition mostly above about 56% (no sharp cut-off); inactive means mostly below about 77%.

What follows are compounds tested against Salicylate synthase (Mycobacterium tuberculosis (strain CDC 1551 / Oshkosh)) (UniProt P9WFX0) (assay: inhibitors of M. tuberculosis MbtI – biochemical, fluorescence intensity, primary screen (AID 493033)). Details: purified MbtI enzyme, fluorescence intensity read-out, active compounds read high, concentration not given here.
Chain of Salicylate synthase (Mycobacterium tuberculosis (strain CDC 1551 / Oshkosh)) (P9WFX0 whole entry, looked up): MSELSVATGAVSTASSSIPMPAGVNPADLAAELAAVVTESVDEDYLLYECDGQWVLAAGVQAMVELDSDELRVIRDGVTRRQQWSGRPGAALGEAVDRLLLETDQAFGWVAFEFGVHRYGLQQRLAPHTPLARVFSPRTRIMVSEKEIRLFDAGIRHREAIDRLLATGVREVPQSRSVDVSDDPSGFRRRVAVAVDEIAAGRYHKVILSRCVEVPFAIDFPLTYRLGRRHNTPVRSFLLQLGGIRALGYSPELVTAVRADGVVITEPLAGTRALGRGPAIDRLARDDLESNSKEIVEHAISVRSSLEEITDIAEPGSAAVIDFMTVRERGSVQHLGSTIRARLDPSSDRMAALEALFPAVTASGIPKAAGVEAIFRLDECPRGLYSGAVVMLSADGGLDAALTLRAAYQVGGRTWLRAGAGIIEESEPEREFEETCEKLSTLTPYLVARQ
`FC(F)(F)c1cccc(-n2c(-c3ccncc3)n[nH]c2=S)c1` gave an inhibition of 6%.
With `Oc1ccc(CNc2ccccc2O)cc1` the inhibition was 92% (active).
For `Cc1cc(N2CCN(c3ccccc3)CC2)n2c(nc3ccccc32)c1C#N`, the inhibition was 4.55%.
In the case of `Oc1c(C(c2cccnc2)N2CCOCC2)ccc2cccnc12` (centres undefined), the inhibition was 91.7% (active).
For `COC(=O)c1ccc(N)cc1`, the inhibition was 16.6%.
In the case of `CC(C)CN1C(=O)C=CC1=O`, the inhibition was 80.8% (active).
With `CC1(C)CC(=O)C(Sc2ccc(Cl)cc2)=C(N2CCOCC2)C1` the inhibition was 4.9%.
In the case of `O=C(c1ccco1)N1CCCCCCC1`, the inhibition was -14.8%.
`CCOC(=O)c1c(N)sc2c1CC(C)(C)OC2` showed an inhibition of 64.8%.
With `C=C(C)CNC(=S)NN` the inhibition was 98.5% (active).
Compound `Cc1csc(NC(=O)C2CCC(CNS(=O)(=O)c3cccc4nsnc34)CC2)n1` (centres undefined) has an inhibition of -0.3%.
`S=C(c1ccc(-c2ccccc2)o1)N1CCCCC1` was tested, and the inhibition was 102% (active).
Compound `Cn1cccc1/C=C1\C(=O)NC(=S)N(c2ccccc2)C1=O` has an inhibition of 18.1%.
In the case of `CCOc1ccc(OCCBr)cc1`, the inhibition was -5.55%.
For `Cc1cc(C)n(C(=O)C2CC=CCC2C(=O)O)n1` (centres undefined), the inhibition was -7.4%.
Work on `Cc1ccc(Sc2c(C)[nH]n(-c3ccccc3)c2=O)cc1` yielded an inhibition of -4.4%.
`O=C(O)C1=Cc2sc3c(c2CS1)CCCC3` showed an inhibition of 95.4%.
Compound `N#Cc1ccc(NC(=O)CSc2ncn[nH]2)cc1` has an inhibition of 15.7%.
With `O=C(C1=Cc2sc3c(c2CS1)CCCC3)N1CCCC1` the inhibition was 98.8% (active).
For `CC(C)n1c(-c2ccncc2)n[nH]c1=S`, the inhibition was 93.6% (active).
With `O=C1CSc2ccccc2N1Cc1ccc(Cl)cc1` the inhibition was -5.75%.
Work on `CCN1CCN(CCCNC(=S)Nc2ccc3nc(N4CCN(CC)CC4)cc(C)c3c2)CC1` yielded an inhibition of 35.8%.
Work on `CCOC(=O)N1CCN(C(=O)COC(=O)c2cccc(S(C)(=O)=O)c2)CC1` yielded an inhibition of -7.25%.
For `O=C(CSc1ccc2ccccc2c1)N1CCN(C(=O)c2ccco2)CC1`, the inhibition was -5.25%.
In the case of `CSc1ncnc2sc(-c3ccccc3)cc12`, the inhibition was -44.5%.
With `O=C(CCC(=O)N1CCCCc2ccccc21)NC1CCCC1` the inhibition was -4.6%.
In the case of `CCCCn1c2c(c(=O)n(C)c1=O)C(c1ccc(OC)cc1)C1=C(CCCC1=O)N2` (centres undefined), the inhibition was -21%.
Work on `COc1ccc(C2Nn3c(C)nnc3SC2C(=O)N2CCCC2)cc1` (centres undefined) yielded an inhibition of -6.35%.
For `O=C(CNCCCN1CCOCC1)Nc1cccc(C(F)(F)F)c1`, the inhibition was 14.8%.
With `Cc1[nH]c(=O)[nH]c(=O)c1NC(=O)CSc1nc2c(C)cccc2cc1C#N` the inhibition was -1.15%.
Work on `O=C(Nc1cccc(Br)c1)C1CC(=O)N(C2CCCC2)C1` (centres undefined) yielded an inhibition of -4.55%.
`Cc1ccc(-n2c(SC(C)C(=O)NC(N)=O)nc3ccccc32)cc1` (centres undefined) gave an inhibition of -6.15%.
With `Cc1ccccc1NC(=O)CSC(=O)c1ccccc1` the inhibition was 75% (active).
`COc1ccc(-c2nn(-c3ccccc3)cc2/C=C\C(=O)N(C)C)cc1` showed an inhibition of -4.25%.
Compound `c1ccc(Nc2nncs2)cc1` has an inhibition of 12.9%.
For `COCCNc1oc(COc2ccc(Br)cc2)nc1C#N`, the inhibition was -15%.
For `O=C(CSc1ccc(Br)cc1)c1ccco1`, the inhibition was 55.8% (active).
`O=C(CSc1nnc(-c2ccncc2)n1-c1ccccc1)Nc1ccccc1` gave an inhibition of 0.45%.
Compound `CCOc1cc2c(cc1OCC)C(CC(=O)O)N(C(=O)Nc1ccc(OC)cc1)CC2` (centres undefined) has an inhibition of 26.9%.
`N/C(COc1ccccc1)=N\O` gave an inhibition of -4.9%.
`Cc1ccc2[nH]c3c(c2c1)CCCC3O` (centres undefined) gave an inhibition of 53.3%.
Work on `CNC(=O)c1cc2c(n(-c3ccccc3)c1=O)CC(C)(C)CC2=O` yielded an inhibition of 72.9%.
`COc1ccccc1C(=O)Nc1ccccc1N1CCN(C)CC1` showed an inhibition of -4.85%.
`O=C(CSc1nc(-c2ccccc2)nc2c1CCCC2)N/N=C/c1ccco1` was tested, and the inhibition was -6.4%.
With `O=C(O)C1CCC(CNCc2cccc(Br)c2)CC1` (centres undefined) the inhibition was -9.65%.
`CCN(Cc1nc(-c2ccc(OC)c(OC)c2)no1)C(=O)CCC1CCCCC1` showed an inhibition of -0.6%.
`N#CC(C#N)=CNCCc1ccncc1` gave an inhibition of -4.8%.
With `COc1ccc(-c2nc(CS(=O)(=O)c3ccc(F)cc3)no2)cc1OC` the inhibition was -17%.
Work on `CC(OC(=O)c1ccccc1NS(=O)(=O)c1ccc2[nH]c(=O)[nH]c2c1)C(=O)N1CCCCC1` (centres undefined) yielded an inhibition of -42.9%.
For `N#CCCn1cnc2ccccc21`, the inhibition was -6.55%.
`CCOc1ccc2[nH]c(=S)sc2c1` was tested, and the inhibition was 81.3% (active).
For `S=c1[nH]nc(NCCc2ccccc2)s1`, the inhibition was 86.7%.
For `O=C(O)Cc1cn(-c2ccccc2)nc1-c1cccs1`, the inhibition was -32.5%.
`COc1ccc(-n2c(SCC(=O)c3ccc4c(c3)NC(=O)CO4)nc3ccccc3c2=O)cc1OC` was tested, and the inhibition was -1.55%.
`COc1ccc(-c2nnc(SCC(=O)NC3CCCc4ccccc43)o2)cc1OC` (centres undefined) gave an inhibition of -3.65%.
`CCc1ccccc1NC(=O)CSc1nc2c(c(=O)[nH]1)CCC2` gave an inhibition of 9.6%.
Work on `CCc1ccc(N(C(C)=O)c2nc(CSc3nnc4n3CCCCC4)cs2)cc1` yielded an inhibition of -11.7%.
Compound `CN(C)c1ccc(-c2ncnn2-c2ccccc2)cc1` has an inhibition of -9.6%.
For `CCc1ccc(N/N=C(\C#N)C(=O)N2CCN(C)CC2)cc1`, the inhibition was 6%.
`O=C(NCC1CCN(c2ccc(S(=O)(=O)N3CCOCC3)cc2)CC1)Nc1cccc(F)c1` showed an inhibition of -7.4%.
For `Cc1cc(C)nc(SCc2nnc(SCC(=O)N3c4ccccc4Sc4ccc(Cl)cc43)o2)n1`, the inhibition was -20.7%.
In the case of `Cc1occc1-c1nnc2n1N=C(c1ccc(-c3cc(Cl)ccc3Cl)o1)CS2`, the inhibition was 98% (active).
Compound `NC(=O)c1nnc(Cc2ccc(Cl)cc2)o1` has an inhibition of -6.1%.
With `CCOc1cccc2sc(NC(C)=O)nc12` the inhibition was 17.4%.
